Assay results taken from PubChem BioAssay (EPA / NIEHS).
Records with an inconclusive call do not appear. Activity calls are given as the source filed them. Rule for the calls, unless noted: active = hit-call score of the fitted dose curve at least 0.9, where 1 is the maximum; inactive = score below 0.9.

What was measured:
[1] = biological target: Transcription factor E2F1 (Homo sapiens) (UniProt Q01094); experiment: ATG_E2F_CIS: Attagene CIS-FACTORIAL HepG2 Assay for human E2F Transcription Factor 1 (AID 2282935); conditions: HepG2 Attagene cis-reporter, E2F reporter RNA transcripts; actives raise or lower the signal
Outline: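 Liver-derived HepG2 cells expressing transfected promoter-driven reporter units received test chemical for 24 hours. Signal gains or losses were fitted bidirectionally against DMSO.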

[2] = ATG_M_61_CIS: Attagene CIS-FACTORIAL HepG2 Assay for M61 Transcription Factor (Internal Marker) (AID 2282937); conditions: HepG2 Attagene CIS-FACTORIAL M61 internal marker reporter; actives raise or lower the signal
Outline: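 Readout is reporter mRNA by RT-PCR, fluorescent primer extension and capillary electrophoresis, with gain or loss fitted relative to DMSO. Transfected HepG2 cells carrying endogenous-TF-driven cis reporters were exposed to chemicals for 24 hours.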

[3] = ATG_GRE_CIS: Attagene CIS-FACTORIAL HepG2 Assay for human Glucocorticoid Response Elements (GRE) (AID 2282947); conditions: HepG2 GRE cis-reporter, Attagene multiplex mRNA; actives raise or lower the signal
Outline: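 Fluorescence intensity of reporter-specific cDNA fragments, separated by capillary electrophoresis, provides the signal. Constructs carry cis-regulating promoters in transiently transfected HepG2 liver cells; 24 h incubation; fitting is bidirectional against DMSO.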

[4] = ATG_ISRE_CIS: Attagene CIS-FACTORIAL HepG2 Assay for human Interferon Regulatory Factor 1 (IRF1) binding to an Interferon-Stimulated Response Element (ISRE) (AID 2282948); conditions: HepG2 ISRE cis-reporter (Attagene), mRNA transcription readout; actives raise or lower the signal
Outline: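 Endogenous transcription factor activity read as reporter transcript abundance via RT-PCR and capillary electrophoresis. HepG2 cells transiently transfected, 24 h chemical exposure. Gain or loss fitted against DMSO baseline.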

[5] = biological target: Hepatocyte nuclear factor 6 (Homo sapiens) (UniProt Q9UBC0); experiment: ATG_HNF6_CIS: Attagene CIS-FACTORIAL HepG2 Assay for human Hepatocyte Nuclear Factor 6 (HNF6) (AID 2282952); conditions: HepG2 Attagene cis-factorial HNF6 reporter transcription; actives raise or lower the signal
Outline: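 Readout: fluorescent reporter-transcript fragments resolved by capillary electrophoresis after RT-PCR, reflecting endogenous factor activity in transfected HepG2. Exposure 24 h. Gain or loss of signal fitted bidirectionally against DMSO.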

[6] = biological target: Heat shock factor protein 1 (Homo sapiens) (UniProt Q00613); experiment: ATG_HSE_CIS: Attagene CIS-FACTORIAL HepG2 Assay for human Heat Shock Transcription Factor 1 (HSE) (AID 2282953); conditions: HepG2 HSE cis-reporter, Attagene RNA transcription; actives raise or lower the signal
Outline: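 Endogenous transcription factor activity captured via cis-promoter reporter units transfected into HepG2; treatment lasted 24 h. Fluorescence intensity of reporter fragments analysed with bidirectional curve fitting, DMSO baseline.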

[7] = ATG_MRE_CIS: Attagene CIS-FACTORIAL HepG2 Assay for human Metal Responsive Element (MRE) (AID 2282954); conditions: HepG2 MRE cis-reporter transcription, Attagene multiplex; actives raise or lower the signal
Outline: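 Measured here is mRNA induction from an MRE cis-element reporter in HepG2 after 24 h, quantified by fluorescence of labelled RT-PCR products on capillary electrophoresis; gain- and loss-of-signal fits use DMSO as baseline.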

[8] = ATG_RORE_CIS: Attagene CIS-FACTORIAL HepG2 Assay for human RAR-related Orphan Receptor Element (RORE) (AID 2282959); conditions: HepG2 Attagene cis-factorial RORE reporter, mRNA; actives raise or lower the signal
Outline: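 RORE reporter transcripts reflecting endogenous factor activity were read after 24 h compound exposure of transfected HepG2 cells, using reverse transcription, PCR, fluorescent labelling and capillary electrophoresis sizing. Gain or loss fitted against DMSO.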

[9] = ATG_TA_CIS: Attagene CIS-FACTORIAL HepG2 Assay for human TA Basal Promoter (AID 2282964); conditions: HepG2 Attagene CIS-factorial TA basal promoter reporter; actives raise or lower the signal
Outline: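 Fluorescence from labelled RT-PCR reporter fragments, separated by capillary electrophoresis, gives the signal. Cells: HepG2 transiently carrying multiple reporter units, 24 h chemical dosing. Gain or loss relative to DMSO.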

[10] = ATG_TAL_CIS: Attagene CIS-FACTORIAL HepG2 Assay for human TAL Basal Promoter (AID 2282966); conditions: HepG2 Attagene cis-factorial TAL promoter reporter; actives raise or lower the signal;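 note: background control endpoint measuring basal TAL promoter reporter mRNA not a specific factor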
Outline: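 HepG2, transient MRTU transfection, 24 h compound exposure; RNA → oligo(dT) RT → PCR → 6-FAM primer extension → HpaI digest → CE fluorescence. Bidirectional curve fit vs DMSO. Background-control readout.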

[11] = biological target: X-box-binding protein 1 (Homo sapiens) (UniProt P17861); experiment: ATG_Xbp1_CIS: Attagene CIS-FACTORIAL HepG2 Assay for human X-box Binding Protein 1 (XBP1) (AID 2282972); conditions: HepG2 XBP1 cis-element reporter, Attagene multiplex; actives raise or lower the signal
Outline: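 Reporter transcripts were quantified by RT-PCR with fluorescent primer extension and capillary electrophoresis after 24 h chemical exposure. Cells: transiently transfected HepG2 carrying cis-regulated reporter constructs; data fitted bidirectionally relative to DMSO.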

[12] = biological target: Hepatocyte nuclear factor 4-alpha (Homo sapiens) (UniProt P41235); experiment: ATG_HNF4a_TRANS: Attagene TRANS-FACTORIAL HepG2 Assay for human Hepatocyte Nuclear Factor 4 alpha (HNF4a) (AID 2282982; active = hit-call score of the fitted dose curve at least 0.9, where 1 is the maximum); conditions: HepG2 HNF4a transactivation reporter, mRNA readout
Outline: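 Endpoint reflects transcriptional activation of a GAL4-UAS reporter by an HNF4a-GAL4 chimera in transfected HepG2 cells, 24 h post-dosing. Fluorescence from RT-PCR products separated by capillary electrophoresis; DMSO baseline.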

[13] = biological target: Nuclear respiratory factor 1 (Homo sapiens) (UniProt Q16656); experiment: ATG_NRF1_CIS: Attagene CIS-FACTORIAL HepG2 Assay for human Nuclear Respiratory Factor 1 (NRF1) Orphan Gene (AID 2282987); conditions: HepG2 NRF1 cis-element reporter, Attagene multiplex; actives raise or lower the signal
Outline: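 Endogenous NRF1-driven reporter transcription in transfected HepG2 cells after 24 h treatment. Readout: RT-PCR products, 6-FAM labelled and resolved by capillary electrophoresis; changes fitted both directions relative to DMSO.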

[14] = ATG_NFI_CIS: Attagene CIS-FACTORIAL HepG2 Assay for human Nuclear Factor I (NFI) (AID 2282989); conditions: HepG2 cis-regulatory reporter, NFI response element transcription; actives raise or lower the signal
Outline: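 Cells: human liver HepG2, transiently transfected with promoter-regulated reporter transcription units. Exposure 24 h. Detection: fluorescent RT-PCR products separated by capillary electrophoresis, normalised to DMSO negative control.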

[15] = biological target: Myc proto-oncogene protein (Homo sapiens) (UniProt P01106); experiment: ATG_Myc_CIS: Attagene CIS-FACTORIAL HepG2 Assay for human Myelocytomatosis (Myc) Proto-Oncogene Transcription Factor (AID 2282990); conditions: HepG2, Attagene cis-reporter transcription factor activity; actives raise or lower the signal
Outline: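 Transiently transfected HepG2 cells bearing cis-promoter reporter units for endogenous transcription factors; 24 h exposure. Reporter mRNA measured by RT-PCR, 6-FAM primer extension, HpaI cut and capillary electrophoresis; bidirectional fit relative to DMSO.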

[16] = ATG_NF_kB_CIS: Attagene CIS-FACTORIAL HepG2 Assay for human Nuclear Factor Kappa B (NF-kB) (AID 2282991); conditions: HepG2 Attagene cis-factorial NF-kB reporter mRNA; actives raise or lower the signal
Outline: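 Readout is reporter transcript level, gain or loss versus DMSO, measured 24 h post-dose via RT-PCR, fluorescent labelling and capillary electrophoresis. Human HepG2 liver cells carried transiently transfected CIS reporter constructs reflecting endogenous factors.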

[17] = ATG_NRF2_ARE_CIS: Attagene CIS-FACTORIAL HepG2 Assay for human Nuclear Factor Erythroid 2 Related Factor 2 (NFR2) response to Antioxidant Response Elements (ARE) (AID 2282992); conditions: HepG2 Attagene ARE/NRF2 reporter, transcription factor activity; actives raise or lower the signal
Outline: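 Endogenous transcription factor activity read out as reporter transcript levels (RT-PCR plus capillary electrophoresis, fluorescence) in transiently transfected HepG2 cells. Measured at 24 h after dosing; gain or loss of signal fitted versus DMSO.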

[18] = ATG_Oct_MLP_CIS: Attagene CIS-FACTORIAL HepG2 Assay for human Octamer-Binding Transcription Factor (Oct) (AID 2282993); conditions: HepG2 Attagene cis-factorial Oct reporter, mRNA; actives raise or lower the signal
Outline: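 HepG2, transient MRTU transfection, cis promoter elements; 24 h dosing; RT-PCR/CE fluorescence read-out of reporter mRNA; fit both directions vs DMSO.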

[19] = biological target: Cellular tumor antigen p53 (Homo sapiens) (UniProt P04637); experiment: ATG_p53_CIS: Attagene CIS-FACTORIAL HepG2 Assay for human p53 Transcription Factor (AID 2282994); conditions: HepG2 p53 cis-element reporter, Attagene mRNA; actives raise or lower the signal
Outline: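 Endogenous p53 activity read in transiently transfected HepG2 from a cis-element-driven reporter transcript after 24 h exposure. RNA reverse-transcribed, PCR-amplified, fluorescently labelled and sized by capillary electrophoresis; gain or loss fitted against DMSO baseline.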

[20] = ATG_VDRE_CIS: Attagene CIS-FACTORIAL HepG2 Assay for human Vitamin D Receptor Element (VDRE) (AID 2282968); conditions: HepG2 VDRE cis-reporter transcription, actives raise or lower the signal
Outline: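 Compounds were applied for 24 h to HepG2 cells transfected with promoter-regulated reporter units. Total RNA was reverse-transcribed, and reporter amplicons were fluorescently labelled and sized by capillary electrophoresis.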

Measured: AC50

Sequence of Hepatocyte nuclear factor 4-alpha (Homo sapiens) (P41235 whole entry, looked up, the tested form may be a part): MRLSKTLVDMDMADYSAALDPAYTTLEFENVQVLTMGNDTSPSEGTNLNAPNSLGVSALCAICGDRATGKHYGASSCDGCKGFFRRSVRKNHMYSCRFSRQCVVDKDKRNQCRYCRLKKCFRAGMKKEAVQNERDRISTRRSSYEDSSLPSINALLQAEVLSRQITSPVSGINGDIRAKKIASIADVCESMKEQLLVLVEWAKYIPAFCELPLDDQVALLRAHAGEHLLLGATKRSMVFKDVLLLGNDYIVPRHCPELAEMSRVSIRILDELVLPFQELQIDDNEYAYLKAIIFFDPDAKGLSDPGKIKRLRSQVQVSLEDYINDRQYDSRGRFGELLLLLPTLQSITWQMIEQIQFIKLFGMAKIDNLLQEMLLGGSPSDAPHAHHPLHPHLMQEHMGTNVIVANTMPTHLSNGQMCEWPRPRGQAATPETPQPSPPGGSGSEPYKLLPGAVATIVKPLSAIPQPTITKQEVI
Sequence of Cellular tumor antigen p53 (Homo sapiens) (P04637 whole entry, looked up): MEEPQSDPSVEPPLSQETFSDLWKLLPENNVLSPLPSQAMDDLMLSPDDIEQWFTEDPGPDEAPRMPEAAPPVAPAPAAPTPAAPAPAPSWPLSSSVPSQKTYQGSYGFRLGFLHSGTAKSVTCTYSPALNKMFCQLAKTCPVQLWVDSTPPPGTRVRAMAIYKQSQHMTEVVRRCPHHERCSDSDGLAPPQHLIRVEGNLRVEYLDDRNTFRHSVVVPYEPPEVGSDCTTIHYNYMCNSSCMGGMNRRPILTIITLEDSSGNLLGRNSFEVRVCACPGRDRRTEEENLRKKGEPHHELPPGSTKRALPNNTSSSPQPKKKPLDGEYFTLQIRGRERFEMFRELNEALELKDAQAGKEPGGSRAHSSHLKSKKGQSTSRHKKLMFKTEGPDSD
Sequence of Nuclear respiratory factor 1 (Homo sapiens) (Q16656 whole entry, looked up): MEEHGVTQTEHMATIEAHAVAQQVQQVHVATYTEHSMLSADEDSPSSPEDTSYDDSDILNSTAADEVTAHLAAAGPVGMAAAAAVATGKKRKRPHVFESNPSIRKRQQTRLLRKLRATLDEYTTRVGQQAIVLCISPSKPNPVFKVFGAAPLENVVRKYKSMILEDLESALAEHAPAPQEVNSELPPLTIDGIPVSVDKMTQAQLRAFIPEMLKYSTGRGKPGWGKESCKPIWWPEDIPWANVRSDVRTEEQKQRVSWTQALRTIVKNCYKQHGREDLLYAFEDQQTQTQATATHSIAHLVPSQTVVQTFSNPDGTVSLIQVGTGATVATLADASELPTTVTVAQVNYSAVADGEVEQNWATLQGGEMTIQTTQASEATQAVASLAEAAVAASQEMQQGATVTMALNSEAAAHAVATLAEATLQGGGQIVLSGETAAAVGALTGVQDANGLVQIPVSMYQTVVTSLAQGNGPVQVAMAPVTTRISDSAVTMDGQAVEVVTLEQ
Sequence of Transcription factor E2F1 (Homo sapiens) (Q01094 whole entry, looked up): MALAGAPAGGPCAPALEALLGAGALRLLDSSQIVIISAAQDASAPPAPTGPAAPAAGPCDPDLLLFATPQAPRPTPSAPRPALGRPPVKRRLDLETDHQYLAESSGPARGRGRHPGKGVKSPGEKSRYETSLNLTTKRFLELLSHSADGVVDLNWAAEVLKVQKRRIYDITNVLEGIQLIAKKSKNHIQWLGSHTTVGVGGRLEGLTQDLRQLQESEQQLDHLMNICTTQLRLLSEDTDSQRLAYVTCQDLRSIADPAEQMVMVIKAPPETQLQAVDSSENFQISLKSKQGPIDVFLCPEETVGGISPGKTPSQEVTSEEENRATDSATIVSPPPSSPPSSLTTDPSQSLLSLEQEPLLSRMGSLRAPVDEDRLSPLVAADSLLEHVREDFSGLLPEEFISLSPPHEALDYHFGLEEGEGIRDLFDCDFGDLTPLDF
Sequence of Heat shock factor protein 1 (Homo sapiens) (Q00613 whole entry, looked up, the tested form may be a part): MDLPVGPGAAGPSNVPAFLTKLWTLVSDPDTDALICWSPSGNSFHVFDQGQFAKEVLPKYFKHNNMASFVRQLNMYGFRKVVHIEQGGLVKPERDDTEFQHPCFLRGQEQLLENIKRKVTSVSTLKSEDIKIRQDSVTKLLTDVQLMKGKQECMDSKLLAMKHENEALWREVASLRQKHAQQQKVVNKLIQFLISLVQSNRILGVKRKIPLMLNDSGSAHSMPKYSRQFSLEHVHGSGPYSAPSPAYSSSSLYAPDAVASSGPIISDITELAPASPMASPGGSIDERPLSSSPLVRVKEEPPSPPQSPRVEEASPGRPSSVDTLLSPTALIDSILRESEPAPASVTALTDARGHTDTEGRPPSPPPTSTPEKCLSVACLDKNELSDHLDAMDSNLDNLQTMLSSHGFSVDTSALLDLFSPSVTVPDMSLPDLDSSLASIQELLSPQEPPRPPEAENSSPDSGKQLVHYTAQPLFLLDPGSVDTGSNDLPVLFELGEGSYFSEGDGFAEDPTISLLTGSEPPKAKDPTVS
Sequence of X-box-binding protein 1 (Homo sapiens) (P17861 whole entry, looked up): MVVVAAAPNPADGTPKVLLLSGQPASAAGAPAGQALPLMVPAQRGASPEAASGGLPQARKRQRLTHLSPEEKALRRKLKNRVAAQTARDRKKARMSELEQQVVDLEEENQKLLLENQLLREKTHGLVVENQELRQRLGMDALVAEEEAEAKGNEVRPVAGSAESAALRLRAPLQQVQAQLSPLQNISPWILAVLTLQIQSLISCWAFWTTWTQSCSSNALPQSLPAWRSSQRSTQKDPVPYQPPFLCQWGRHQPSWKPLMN
Sequence of Hepatocyte nuclear factor 6 (Homo sapiens) (Q9UBC0 whole entry, looked up, the tested form may be a part): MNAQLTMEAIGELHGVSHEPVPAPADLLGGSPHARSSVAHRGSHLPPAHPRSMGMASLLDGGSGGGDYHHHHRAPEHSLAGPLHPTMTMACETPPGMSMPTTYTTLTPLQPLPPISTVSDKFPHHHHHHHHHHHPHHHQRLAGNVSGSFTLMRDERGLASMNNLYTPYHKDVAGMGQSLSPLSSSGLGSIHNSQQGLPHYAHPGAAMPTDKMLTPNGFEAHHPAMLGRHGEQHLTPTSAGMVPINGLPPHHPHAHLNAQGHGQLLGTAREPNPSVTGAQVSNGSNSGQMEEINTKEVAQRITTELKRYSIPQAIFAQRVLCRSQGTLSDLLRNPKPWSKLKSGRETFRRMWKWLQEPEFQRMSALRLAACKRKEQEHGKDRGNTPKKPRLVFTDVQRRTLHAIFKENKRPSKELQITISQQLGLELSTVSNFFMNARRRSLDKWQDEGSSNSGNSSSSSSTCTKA
Sequence of Myc proto-oncogene protein (Homo sapiens) (P01106 whole entry, looked up): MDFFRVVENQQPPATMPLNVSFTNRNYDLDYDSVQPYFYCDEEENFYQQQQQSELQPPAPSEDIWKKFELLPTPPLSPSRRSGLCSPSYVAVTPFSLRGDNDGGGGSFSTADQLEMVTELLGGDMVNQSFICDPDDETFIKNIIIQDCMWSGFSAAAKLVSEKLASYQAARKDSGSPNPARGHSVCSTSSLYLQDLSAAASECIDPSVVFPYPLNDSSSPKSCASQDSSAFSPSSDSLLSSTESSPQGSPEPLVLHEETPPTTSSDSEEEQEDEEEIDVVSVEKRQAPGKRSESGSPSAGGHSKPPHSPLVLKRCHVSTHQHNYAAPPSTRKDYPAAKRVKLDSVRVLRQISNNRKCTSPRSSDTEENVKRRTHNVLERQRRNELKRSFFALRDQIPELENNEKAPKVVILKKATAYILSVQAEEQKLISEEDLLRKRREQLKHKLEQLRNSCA

c1ccc(Nc2ccc3ccccc3c2)cc1
active: [17] 37 µM
not listed: [20]
inactive: all other assays above

N#CCCCl
not listed: [2] | [13]
inactive: all other assays above

O=[N+]([O-])C=Cc1ccccc1
inactive: [1] | [2] | [3] | [5] | [8] | [9] | [10] | [15] | [17]
active: [4] 27.6 µM | [7] 13.3 µM | [20] 10.7 µM | [11] 20.3 µM | [12] 47.5 µM | [13] 38.5 µM | [14] 18.6 µM | [16] 34.7 µM | [18] 18.5 µM | [19] 20.2 µM

O=C(O)c1cc[c]([Hg][Cl])cc1
active: [7] 7.75 µM | [11] 7.19 µM | [14] 11.1 µM | [17] 11.1 µM | [18] 6.74 µM | [19] 7.47 µM
not listed: [1] | [13]
inactive: all other assays above

C[N+](C)(C)CC(=O)O
not listed: [1] | [3] | [16] | [19] | [20]
inactive: all other assays above

C[N+](C)=CCl
not listed: [8] | [19]
inactive: all other assays above

CCOC(=O)COc1ccc(Cl)cc1Cl
not listed: [12] | [13] | [20]
inactive: all other assays above

CC(C)c1ccc(O)cc1
active: [17] 49.6 µM
not listed: [12]
inactive: all other assays above

COC(=O)COc1ccc(Cl)cc1Cl
not listed: [3] | [7]
inactive: all other assays above

COCC(=O)N(c1c(C)cccc1C)N1CCOC1=O
active: [20] 65.9 µM
not listed: [3] | [5]
inactive: all other assays above

Nc1ccc(-c2ccc(N)c(N)c2)cc1N
active: [17] 14 µM
not listed: [3] | [4] | [19]
inactive: all other assays above

O=C(O)CCl
not listed: [4] | [7] | [16] | [19]
inactive: all other assays above

Nc1ccccc1
not listed: [7] | [12] | [16]
inactive: all other assays above

NNc1ccccc1
active: [17] 47.1 µM
not listed: [3] | [5] | [19] | [20]
inactive: all other assays above

N#CC(c1ccccc1)c1ccccc1
active: [20] 30.3 µM | [17] 77.9 µM
not listed: [16]
inactive: all other assays above

CN(C)CCC#N
not listed: [1]
inactive: all other assays above

CCCCOP(=O)(O)OCCCC
not listed: [5] | [13] | [19] | [20]
inactive: all other assays above

c1ccc2c(c1)CCCC2
inactive: all assays above
